{"source": "PubChem BioAssay (NCATS)", "note": "Results filed as inconclusive are left out. Where a call stands in place of a potency, no number is given. Active and inactive are the calls of the source. Calls come from the whole dose curve; as a rule, active = well fitted inhibition curve with a large enough effect; inconclusive = small, poorly fitted or top-dose-only effect; inactive = flat fitted curve, though single readings scatter. Numbered stars: 1 amine (or outer) side, 2 acyl side, 3 side chain; on linkers, the order of the positions; unused ones are H or OH. Square brackets hold non-standard residues; d marks the D form. Peptide text beside a SMILES is read from it. ξ: configuration not given here. Ala(indol-2-yl) = N[C@@H](Cc1cc2ccccc2[nH]1)C(=O)O; X5 = O=C([C@@H](CC(O)CCl)O[*:1])[*:2]; aIle = CC[C@@H](C)[C@H](N)C(=O)O; ξLac(3-iPr) = CC(C)CC(O)C(=O)O; NMeV = CN[CH](C(=O)O)C(C)C; NMeA = CN[CH](C)C(=O)O; Aib = CC(C)(N)C(=O)O; βAla = NCCC(=O)O", "data": [{"molecular_target": "Aldehyde dehydrogenase, mitochondrial (Homo sapiens) (UniProt P05091)", "experiment": "qHTS for Inhibitors of the Aldehyde Dehydrogenase Family (ALDH2) Primary screen (AID 2061308); note: nearly all actives have a fitted effect of over 55% in size", "conditions": "ALDH2 enzyme inhibition qHTS, 1536-well; series mostly up to 56 µM", "values": [{"compound": "C/C=C(\\C)C(=O)OC1CC2C(C)(C)OC(=O)CC(OC(C)=O)C2(C)C2CC(OC(=O)C(C)C)C3(C)C(c4ccoc4)CC4OC43C12C", "note": "(centres undefined)", "Potency": "inactive"}, {"compound": "CCC(C)(OC(C)=O)C(=O)O[C@H]1[C@H](OC(C)=O)C[C@@H]2[C@@](C)([C@@H]3C[C@H]4C=CO[C@H]4O3)[C@H](C)C[C@H](OC(C)=O)[C@@]2(COC(C)=O)[C@@]12CO2", "note": "(some centres undefined)", "Potency": "inactive"}, {"compound": "C[C@@H]1CCC2[C@@H](C)C(=O)OC3O[C@@]4(C)CCC1[C@]32OO4", "note": "(some centres undefined)", "Potency": "inactive"}, {"compound": "CC1=CC2OC3CC(O)[C@](C)([C@@]2(C)C(O)C1=O)[C@]31CO1", "note": "(some centres undefined)", "Potency": "inactive"}, {"compound": "CC(=O)OC1CC(O)C(C)(C)C2CC(OC(C)=O)C3(C)C(CCC4(C)C(c5ccoc5)C(=O)C5OC543)C12C", "note": "(centres undefined)", "Potency": "inactive"}, {"compound": "COc1c(C(C)C)cc2c(c1O)[C@@]1(C(=O)O)CCCC(C)(C)C1CC2", "note": "(some centres undefined)", "Potency": "inactive"}, {"compound": "CC(C)(NC(=O)[C@@H](N)Cc1ccc(O)cc1)C(=O)N[C@@H](Cc1cc2ccccc2[nH]1)C(=O)N[C@@H](Cc1ccccc1)C(=O)O", "note": "(H-Y[Aib][Ala(indol-2-yl)]F-OH)", "activity change, negative = inhibition": "-1.78% [at 11.2 µM] (inactive)"}, {"compound": "N#CC(O[C@@H]1O[C@H](CO)[C@@H](O)[C@H](O)[C@H]1O)c1ccccc1", "note": "(some centres undefined)", "Potency": "inactive"}, {"compound": "CCCN(CCC)CCc1ccc(OC)c(OCCc2ccccc2)c1", "Potency": "inactive"}, {"compound": "CCN1C[C@]2(COC)CC[C@H](O)[C@@]34C5C[C@@H]6[C@@H](OC)C[C@@](OC(C)=O)(C5[C@@H]6OC(C)=O)[C@H]([C@H](OC)C23)[C@@H]14", "note": "(some centres undefined)", "Potency": "inactive"}, {"compound": "C[C@]12CC[C@H](O[C@@H]3O[C@H](CO)[C@@H](O)[C@H](O)[C@H]3O)CC1=CC[C@@H]1C2CC[C@]2(C)[C@@H](C3=CC(=O)OC3)CC[C@]12O", "note": "(some centres undefined)", "Potency": "inactive"}, {"compound": "O=C(O)c1ccnc2cc(C(OCCN3CCCCC3)c3ccccc3Cl)[nH]c12", "note": "(centres undefined)", "Potency": "inactive"}, {"compound": "C[C@]12CC[C@H](O)C[C@H]1CC[C@@H]1[C@@H]2[C@H](O)C(=O)[C@]2(C)[C@@H](c3ccc(=O)oc3)CC[C@]12O", "Potency": "inactive"}, {"compound": "CC[C@@H](C)[C@@H]1NC(=O)[C@@H]2CCCN2C(=O)[C@@H](CC(O)CCl)OC(=O)CCNC(=O)[C@H](C)N(C)C(=O)[C@H](C(C)C)N(C)C1=O", "note": "(some centres undefined) (cyclo([NMeA][βAla][X5]P[aIle][NMeV]))", "Potency": "inactive"}, {"compound": "C[C@]12CC[C@H](O[C@@H]3O[C@H](CO)[C@@H](O)[C@H](O)[C@H]3O)CC1CC[C@@H]1C2CC[C@]2(C)[C@@H](C3=CC(=O)OC3)CC[C@]12O", "note": "(some centres undefined)", "Potency": "inactive"}, {"compound": "CC1=CC2/C=C(\\C)CCC(O)C(O)/C=C/C(=O)C23C(=O)NC(CC(C)C)C3C1C", "note": "(centres undefined)", "Potency": "inactive"}, {"compound": "CC[C@@]1(O)C(=O)OCc2c1cc1n(c2=O)Cc2cc3c(OC)cccc3nc2-1", "Potency": "inactive"}, {"compound": "C[C@]12CC[C@H](O)CC1=CC[C@@H]1C2CC[C@]2(C)[C@@H](C3=CC(=O)OC3)CC[C@]12O", "note": "(some centres undefined)", "Potency": "inactive"}, {"compound": "CCC(C)(C#N)O[C@@H]1O[C@H](CO)[C@@H](O)[C@H](O)[C@H]1O", "note": "(some centres undefined)", "Potency": "inactive"}, {"compound": "CC(C)(C)NC[C@H](O)c1ccc(O)cc1Cl", "Potency": "inactive"}, {"compound": "C[C@@]12C[C@@H](c3ccoc3)OC(=O)C1CC[C@]1(C)[C@H]2[C@H]2C=C[C@]1(O)C(=O)O2", "note": "(some centres undefined)", "Potency": "inactive"}, {"compound": "COC1C(O)C(C)OC(OC2C(CO)O[C@@H](O[C@@H]3CC4CCC5C(CC[C@]6(C)[C@@H](C7=CC(=O)OC7)CC[C@]56O)[C@@]4(C)[C@H](O)C3)C(O)C2O)C1O", "note": "(some centres undefined)", "Potency": "inactive"}, {"compound": "Cc1ccccc1C1=CCN(C)CC1", "Potency": "inactive"}, {"compound": "CN1CCC2=C(C1)c1ccccc1Cc1ccccc12", "Potency": "inactive"}, {"compound": "C[C@H]1O[C@@H](n2cnc3c(N)ncnc32)C[C@@H]1O", "Potency": "inactive"}, {"compound": "Oc1ccc2c3c1O[C@H]1[C@H](N(CCCl)CCCl)CC[C@@]4(O)[C@@H](C2)N(CC2CC2)CC[C@]314", "activity change, negative = inhibition": "-5.73% [at 11.2 µM] (inactive)"}, {"compound": "COC[C@]12CN(C)C3C4[C@H](OC)[C@H]1C3(C(OC)C[C@H]2O)[C@H]1C[C@@]2(O)[C@H](OC(=O)c3ccccc3)[C@@H]1[C@]4(O)[C@@H](O)[C@@H]2OC", "note": "(some centres undefined)", "Potency": "inactive"}, {"compound": "CC(=O)O[C@H]1CN2CCC1CC2", "Potency": "inactive"}, {"compound": "CN1C[C@@H]2CN(c3ccc(-c4ccccc4)nn3)C[C@@H]2C1", "Potency": "inactive"}, {"compound": "CCC1=CC2CN3CCc4c([nH]c5ccccc45)[C@@](C(=O)OC)(C2)[C@@H]13", "Potency": "inactive"}, {"compound": "CCN1C[C@]2(COC)[C@H](O)C[C@H](OC)[C@]34[C@@H]5C[C@]6(O)[C@H](OC(=O)c7ccccc7)[C@@H]5[C@@](O)([C@H]([C@H](OC)[C@H]23)[C@@H]14)[C@@H](O)[C@@H]6OC", "Potency": "inactive"}, {"compound": "C/C=C(\\C)C(O)C(C)/C=C(C)/C=C/C/C(C)=C/Cc1nc(OC)c(OC)c(O[C@@H]2O[C@@H](C)[C@H](O)[C@@H](O)[C@H]2O)c1C", "note": "(some centres undefined)", "Potency": "inactive"}, {"compound": "C=C1[C@@H]2CC[C@@]3(C)[C@H](c4ccoc4)OC(=O)C[C@]13O[C@H]1CC(=O)C(C)(C)[C@H](C(OC(C)=O)C(=O)OC)[C@]12C", "note": "(some centres undefined)", "Potency": "inactive"}, {"compound": "CCC(C)C1NC(=O)C2CCCN2C(=O)C(CC(C)C)OC(=O)CCNC(=O)C(C)N(C)C(=O)C(C(C)C)N(C)C1=O", "note": "(centres undefined) (cyclo([ξLac(3-iPr)]PI[NMeV][NMeA][βAla]); configuration not given here)", "Potency": "inactive"}, {"compound": "COC1=CC(=O)O[C@@H](CCc2ccccc2)C1", "Potency": "inactive"}, {"compound": "CC[C@H]1C[C@@H]2CC[C@@H](O2)[C@@H](C)C(=O)O[C@H](CC)C[C@H]2CC[C@H](O2)[C@H](C)C(=O)O[C@@H](C)C[C@@H]2CC[C@@H](O2)[C@@H](C)C(=O)O[C@H](CC)C[C@H]2CC[C@H](O2)[C@H](C)C(=O)O1", "Potency": "inactive"}, {"compound": "CC[C@H]1CN2CC[C@H]1C[C@H]2[C@H](O)c1ccnc2ccc(OC)cc12", "Potency": "inactive"}, {"compound": "C[C@H]1CCC[C@H](O)CCC/C=C/c2cc(O)cc(O)c2C(=O)O1", "Potency": "inactive"}, {"compound": "C=C[C@H]1[C@H](O[C@@H]2O[C@H](CO)[C@@H](O)[C@H](O)[C@H]2O)OC=C2C(=O)OCC[C@H]21", "Potency": "inactive"}]}]}
